Reference: PubChem BioAssay (EPA / NIEHS)
Inconclusive results are not listed. Calls of active or inactive are those of the source. How the source made its calls, unless noted: active means hit-call score of the fitted dose curve at least 0.9, where 1 is the maximum; inactive means score below 0.9.

Key:
[1] = ATG_TGFb_CIS: Attagene CIS-FACTORIAL HepG2 Assay for human Transforming Growth Factor (TGF) (AID 2282967); details: HepG2 Attagene CIS TGFb reporter, mRNA transcription; actives raise or lower the signal
Outline: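 Multiplexed cis-reporter HepG2 system, 24 h treatment; mRNA induction read by fluorescence after RT-PCR and CE; DMSO negative control, bidirectional curve fitting.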

[2] = target: X-box-binding protein 1 (Homo sapiens) (UniProt P17861); assay: ATG_Xbp1_CIS: Attagene CIS-FACTORIAL HepG2 Assay for human X-box Binding Protein 1 (XBP1) (AID 2282972); details: HepG2 XBP1 cis-element reporter, Attagene multiplex; actives raise or lower the signal
Chain of X-box-binding protein 1 (Homo sapiens) (P17861 whole entry, looked up): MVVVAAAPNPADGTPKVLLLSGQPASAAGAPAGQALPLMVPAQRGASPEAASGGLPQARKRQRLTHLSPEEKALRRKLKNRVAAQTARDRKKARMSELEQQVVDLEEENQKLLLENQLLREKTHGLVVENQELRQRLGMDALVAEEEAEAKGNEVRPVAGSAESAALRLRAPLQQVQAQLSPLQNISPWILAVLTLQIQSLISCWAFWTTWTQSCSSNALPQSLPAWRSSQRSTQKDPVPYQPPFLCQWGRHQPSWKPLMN
Outline: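 Reporter transcripts were quantified by RT-PCR with fluorescent primer extension and capillary electrophoresis after 24 h chemical exposure. Cells: transiently transfected HepG2 carrying cis-regulated reporter constructs; data fitted bidirectionally relative to DMSO.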

[3] = ATG_GAL4_TRANS: Attagene TRANS-FACTORIAL HepG2 Assay for GAL4 (Internal Marker) (AID 2282976; active means hit-call score of the fitted dose curve at least 0.9, where 1 is the maximum); details: HepG2 Attagene TRANS GAL4 internal marker reporter
Outline: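 Background-control readout: GAL4-UAS reporter transcript in transiently transfected HepG2 cells after 24 h compound exposure. Measured by RT-PCR, 6-FAM primer extension, HpaI digest and capillary electrophoresis; gain-of-signal fit versus DMSO.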

[4] = ATG_VDRE_CIS: Attagene CIS-FACTORIAL HepG2 Assay for human Vitamin D Receptor Element (VDRE) (AID 2282968); details: HepG2 VDRE cis-reporter transcription, actives raise or lower the signal
Outline: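 Readout is VDRE-driven reporter mRNA reflecting endogenous factor activity in human HepG2 cells, sampled 24 h post-dose. Quantification used labelled RT-PCR products separated by capillary electrophoresis; bidirectional analysis relative to DMSO.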

[5] = target: Nuclear receptor subfamily 1 group I member 3 (Homo sapiens) (UniProt Q14994); assay: ATG_CAR_TRANS: Attagene TRANS-FACTORIAL HepG2 Assay for human Constitutive Androstane Receptor (CAR) (AID 2282969; active means hit-call score of the fitted dose curve at least 0.9, where 1 is the maximum;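 further: activators raise reporter mRNA above DMSO so AC50 marks induction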); details: HepG2 Attagene TRANS-FACTORIAL CAR reporter
Chain of Nuclear receptor subfamily 1 group I member 3 (Homo sapiens) (Q14994 whole entry, looked up, the tested form may be a part): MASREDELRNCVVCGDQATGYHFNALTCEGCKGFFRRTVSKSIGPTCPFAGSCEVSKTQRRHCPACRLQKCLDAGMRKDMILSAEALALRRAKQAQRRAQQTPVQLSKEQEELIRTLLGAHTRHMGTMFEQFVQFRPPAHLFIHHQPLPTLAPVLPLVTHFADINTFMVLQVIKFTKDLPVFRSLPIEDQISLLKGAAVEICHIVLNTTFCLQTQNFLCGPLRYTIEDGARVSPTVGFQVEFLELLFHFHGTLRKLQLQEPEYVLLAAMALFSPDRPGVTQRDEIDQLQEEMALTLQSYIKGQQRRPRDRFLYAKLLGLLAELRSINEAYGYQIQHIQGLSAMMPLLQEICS
Outline: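 Signal is reporter mRNA induction relative to DMSO, measured 24 h after dosing by RT-PCR with fluorescent primer extension and capillary electrophoresis. Human HepG2 liver cells carried transiently transfected chimeric NR-Gal4/GAL4-UAS reporter constructs.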

[6] = target: Estrogen receptor (Homo sapiens) (UniProt P03372); assay: ATG_ERa_TRANS: Attagene TRANS-FACTORIAL HepG2 Assay for human Estrogen Receptor alpha (ERa) (AID 2282970; active means hit-call score of the fitted dose curve at least 0.9, where 1 is the maximum); details: HepG2 Attagene TRANS ERa GAL4 reporter, mRNA
Chain of Estrogen receptor (Homo sapiens) (P03372 whole entry, looked up, the tested form may be a part): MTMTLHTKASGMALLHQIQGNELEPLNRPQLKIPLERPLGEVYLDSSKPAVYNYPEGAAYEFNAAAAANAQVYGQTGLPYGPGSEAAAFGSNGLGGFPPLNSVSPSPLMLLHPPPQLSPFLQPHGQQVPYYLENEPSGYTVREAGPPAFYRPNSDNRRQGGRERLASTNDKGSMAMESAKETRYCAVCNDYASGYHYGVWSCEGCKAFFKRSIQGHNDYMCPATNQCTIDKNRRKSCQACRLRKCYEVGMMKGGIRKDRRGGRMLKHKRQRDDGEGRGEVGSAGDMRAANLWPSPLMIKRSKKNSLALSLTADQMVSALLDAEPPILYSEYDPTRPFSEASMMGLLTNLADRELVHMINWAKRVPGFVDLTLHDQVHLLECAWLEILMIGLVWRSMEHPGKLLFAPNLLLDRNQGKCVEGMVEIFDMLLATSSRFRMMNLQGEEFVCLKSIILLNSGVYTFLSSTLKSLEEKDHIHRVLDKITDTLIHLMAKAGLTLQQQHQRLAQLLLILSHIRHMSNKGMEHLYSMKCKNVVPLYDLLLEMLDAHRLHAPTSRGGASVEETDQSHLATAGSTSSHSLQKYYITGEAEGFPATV
Outline: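 Gal4-fusion ERa transactivation, measured as reporter transcript level in transiently transfected HepG2 cells. Exposure 24 h; RT-PCR plus capillary electrophoresis with fluorescence detection.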

[7] = target: Steroid hormone receptor ERR1 (Homo sapiens) (UniProt P11474); assay: ATG_ERRa_TRANS: Attagene TRANS-FACTORIAL HepG2 Assay for human Estrogen-Related Receptor alpha (ERRa) (AID 2282971; active means hit-call score of the fitted dose curve at least 0.9, where 1 is the maximum); details: HepG2 Attagene TRANS reporter, ERRa transactivation
Chain of Steroid hormone receptor ERR1 (Homo sapiens) (P11474 whole entry, looked up, the tested form may be a part): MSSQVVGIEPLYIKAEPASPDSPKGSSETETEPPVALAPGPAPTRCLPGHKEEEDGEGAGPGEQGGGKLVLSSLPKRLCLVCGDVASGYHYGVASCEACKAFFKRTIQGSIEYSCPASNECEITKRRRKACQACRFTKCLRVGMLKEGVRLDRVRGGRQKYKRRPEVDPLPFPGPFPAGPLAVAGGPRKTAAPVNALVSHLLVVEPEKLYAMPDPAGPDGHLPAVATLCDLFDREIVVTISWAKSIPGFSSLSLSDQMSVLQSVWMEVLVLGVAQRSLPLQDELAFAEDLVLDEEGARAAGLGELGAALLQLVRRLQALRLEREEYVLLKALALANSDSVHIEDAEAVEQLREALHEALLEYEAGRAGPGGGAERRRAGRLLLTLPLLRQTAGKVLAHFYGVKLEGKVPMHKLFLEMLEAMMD
Outline: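 HepG2 cells transiently transfected with GAL4-UAS reporter units and chimeric NR-Gal4 constructs; after 24 hour compound incubation, reporter mRNA quantified by RT-PCR, fluorescent labelling and capillary electrophoresis, gain of signal versus DMSO.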

[8] = ATG_M_19_TRANS: Attagene TRANS-FACTORIAL HepG2 Assay for M19 Transcription Factor (Internal Marker) (AID 2282974; active means hit-call score of the fitted dose curve at least 0.9, where 1 is the maximum); details: HepG2 Attagene TRANS-FACTORIAL M19 internal marker reporter
Outline: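 After transfection of HepG2 with GAL4-UAS-driven reporter constructs, cells are dosed for 24 h. Total RNA is reverse-transcribed, reporter sequences PCR-amplified and labelled, then HpaI-digested and sized by capillary electrophoresis.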

[9] = target: Estrogen-related receptor gamma (Homo sapiens) (UniProt P62508); assay: ATG_ERRg_TRANS: Attagene TRANS-FACTORIAL HepG2 Assay for human Estrogen-Related Receptor gamma (ERRg) (AID 2282977; active means hit-call score of the fitted dose curve at least 0.9, where 1 is the maximum;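 further: hits increase reporter signal over DMSO so potencies reflect activators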); details: HepG2 Attagene TRANS reporter, ERRg transactivation
Chain of Estrogen-related receptor gamma (Homo sapiens) (P62508 whole entry, looked up, the tested form may be a part): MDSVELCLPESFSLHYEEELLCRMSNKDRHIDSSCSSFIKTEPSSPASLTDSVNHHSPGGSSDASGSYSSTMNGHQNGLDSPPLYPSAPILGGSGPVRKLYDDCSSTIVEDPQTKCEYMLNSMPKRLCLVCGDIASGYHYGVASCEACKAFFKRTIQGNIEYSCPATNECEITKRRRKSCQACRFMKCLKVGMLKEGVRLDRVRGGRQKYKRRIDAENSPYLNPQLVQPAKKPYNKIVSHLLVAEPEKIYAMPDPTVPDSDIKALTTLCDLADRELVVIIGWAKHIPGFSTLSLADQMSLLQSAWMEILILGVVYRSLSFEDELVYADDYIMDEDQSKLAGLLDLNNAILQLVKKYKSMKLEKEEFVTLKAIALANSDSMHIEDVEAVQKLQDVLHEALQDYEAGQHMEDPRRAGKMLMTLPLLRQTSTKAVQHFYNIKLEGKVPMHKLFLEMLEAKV
Outline: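 Exogenous NR-Gal4 chimera activity measured as reporter transcript induction after 24 h in transiently transfected HepG2 cells. RNA reverse-transcribed, PCR-amplified, 6-FAM-labelled and resolved by capillary electrophoresis; increase over DMSO baseline.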

Measured: AC50

O=C(O)c1cccc([N+](=O)[O-])c1
inactive: [1] | [2] | [3]

C=CC(C)(CCC=C(C)C)OC=O (stereo unspecified)
inactive: all assays above

OC1C(O)C(O)C(O)C(O)C1O (stereo unspecified)
inactive: [1] | [4] | [2] | [8] | [3]

C=CC[N+](C)(C)CC=C
inactive: [1] | [4] | [2] | [3]

CCCCCNCCCCC
inactive: [1] | [4] | [2] | [3]

CCc1ccc(C=O)cc1
not listed: [3] | [6]
inactive: all other assays above

CCCCCCCCCCCCCCCC(=O)OC[C@H](O)[C@H]1OC(=O)C(O)=C1O
active: [1] 3.14 µM | [4] 37.1 µM
inactive: [2] | [3] | [9]

CN1[C@@H]2CC(OC(=O)[C@H](CO)c3ccccc3)C[C@H]1[C@@H]1O[C@@H]12 (stereo partly specified)
inactive: [1] | [4] | [6] | [2] | [3]

CSc1nc(NC2CC2)nc(NC(C)(C)C)n1
inactive: [1] | [2] | [8]

O=C(O)C[C@H](O)C[C@H](O)/C=C/c1c(C2CC2)nc2ccccc2c1-c1ccc(F)cc1
not listed: [5] | [8] | [9]
inactive: all other assays above

Nc1ccc(S(=O)(=O)O)c(N)c1
inactive: [1] | [4] | [2]

CC(CC(C)(C)C)CC(C)(C)CC(C)(C)C (stereo unspecified)
inactive: [1] | [4] | [5] | [2]

CO[Si](C)(OC)c1ccccc1
active: [4] 7.98 µM
inactive: [1] | [6] | [2] | [8]

C=CC(C)(C)O
inactive: [1] | [4] | [2] | [8] | [3]

CN(C)CCCN
inactive: [1] | [4] | [5] | [6] | [2]

CC1(CO)CN(c2ccccc2)NC1=O (stereo unspecified)
inactive: [1] | [4] | [5] | [2]

CC(C)OP(=O)(CP(=O)(OC(C)C)OC(C)C)OC(C)C
inactive: [1] | [4] | [6] | [2] | [3]

CCCCN
not listed: [6] | [7] | [9]
inactive: all other assays above

CC1CCC2CC1C2(C)C (stereo unspecified)
inactive: [1] | [5] | [2] | [8]

O=Cc1ccc(F)cc1
inactive: [1] | [4] | [6] | [2] | [3]

COC(=O)Cc1cccc2ccccc12
inactive: [1] | [4] | [5] | [6] | [2]

CCC(=O)OCCC(C)CCC=C(C)C (stereo unspecified)
not listed: [6] | [7] | [9]
inactive: all other assays above

CC(C)=CCCC(C)=CCCC(C)=CCO
inactive: [1] | [4] | [5] | [2] | [8]

C=CC(C)(O)CCC=C(C)CCC=C(C)C (stereo unspecified)
active: [1] 187 µM | [2] 120 µM

ClCCCl
inactive: [1] | [4] | [5] | [2]

C[C@]12CC[C@H]3[C@@H](CCC4=CC(=O)CC[C@@]43C)[C@@H]1CC[C@@H]2C(=O)CO
active: [4] 5.34 µM | [6] 1.78 µM
inactive: [1] | [2]

O=C(COc1ccc(Cl)cc1)N1CCN(Cc2ccc3c(c2)OCO3)CC1
not listed: [5]
inactive: all other assays above
